Source: PubChem BioAssay
Shown are actives, neighbours in structure and some others; about 4.3% of the full set was active somewhere.
MazEF act – activators of E. coli MazEF toxin-antitoxin RNase, primary screen, biochemical, fluorescence, uHTS; Endoribonuclease toxin MazF (Escherichia coli (strain K12)), P0AE70; FAM/BHQ RNA-DNA oligo cleavage fluorescence, 5 h; activation, % at 20 µM; 350,000 tested, 0.32% active; AID 504720, 2011; in the data active = activation above about 50%
Target sequence (P0AE70 whole entry, looked up): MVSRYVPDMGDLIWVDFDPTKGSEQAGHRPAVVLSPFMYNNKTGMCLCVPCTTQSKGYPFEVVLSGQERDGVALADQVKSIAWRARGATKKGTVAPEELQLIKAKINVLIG
BoNT A protease – BoNT/A light chain protease inhibitors, primary screen, biochemical, flow cytometry, MLPCN library. Botulinum neurotoxin type A light chain protease (Clostridium botulinum A str. ATCC 3502). multiplex microsphere protease substrate cleavage. inhibition, % at 10 µM. 360,000 tested, 0.17% active; also: plate controls were buffer without enzyme for full effect and enzyme alone for no effect
PfHsp40 rescue – rescue of yeast from PfHsp40 toxicity, primary screen, S. cerevisiae, ATP luminescence | AID 504582, 2011 | S. cerevisiae expressing PfHsp40, growth rescue | growth rescue, % at 12.5 µM | 340,000 tested, 0.68% active; in the data active = growth rescue above about 28%, passing the limit was not always enough; inconclusive = no clear call, values can overlap the other calls;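 also: yeast W303a lacking pdr1 and pdr3 grown in galactose medium; growth measured after three days at 30 °C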
Anthrax LF prot – Bacillus anthracis LF protease inhibitors, primary screen, biochemical, multiplex microsphere, MLPCN library; AID 588501, 2011; 360,000 tested, 0.12% active; inhibition, % at 10 µM; Lethal factor (Bacillus anthracis), P15917; multiplex microsphere protease cleavage assay; also: plate controls were buffer without enzyme for full effect and enzyme alone for no effect
Bead autofluor – counter-screen for toxin protease inhibitors: compound fluorescence | fluorescence intensity (concentration not given with the values) | compound autofluorescence counterscreen, microsphere flow cytometry; active compounds read high | AID 624483 | 360,000 tested, 3.1% active; in the data active = fluorescence intensity above about 16000; inconclusive = no clear call, values can overlap the other calls
BoNT F protease – BoNT/F light chain protease inhibitors, primary screen, biochemical, flow cytometry, MLPCN library. inhibition, % at 10 µM. AID 588497, 2011. Multiplex microsphere protease cleavage assay. 360,000 tested, 0.22% active; in the data active = inhibition above about 35%, passing the limit was not always enough; inconclusive = no clear call, values can overlap the other calls; also: plate controls were buffer without enzyme for full effect and enzyme alone for no effect
BoNT-A LC CP1 – BoNT/A light chain protease inhibitors, confirmation, biochemical, flow cytometry, cherry pick 1; shares compounds with BoNT F protease; 720 tested, 3% active; AID 602139, 2011; inhibition, % at 10 µM; multiplex microsphere protease assay; in the data active = inhibition above about 32%
BoNT-F LC CP1 – BoNT/F light chain protease inhibitors, confirmation, biochemical, flow cytometry, cherry pick 1; shares compounds with BoNT F protease; multiplex microsphere protease cleavage assay; inhibition, % at 10 µM; 720 tested, under 10 active; AID 602140, 2011; call rule not given here
Anthrax LF CP1 – Bacillus anthracis LF protease inhibitors, confirmation, biochemical, multiplex microsphere, cherry pick 1; shares compounds with BoNT F protease; multiplex microsphere protease cleavage assay; inhibition, % at 10 µM; 720 tested, under 10 active; AID 602142, 2011; call rule not given here
An asterisk follows results filed as active; ? = inconclusive; nt = no result given. Rule as the data show it, unless noted: active = inhibition above about 30%; inconclusive = no clear call, values can overlap the other calls; inactive = below that.

SMILES	MazEF act	BoNT A protease	PfHsp40 rescue	Anthrax LF prot	Bead autofluor	BoNT F protease	BoNT-A LC CP1	BoNT-F LC CP1	Anthrax LF CP1
COc1ccc2nc(C)cc(NCc3ccc(F)cc3)c2c1	-137.4	15.8	-0.4	14.4	84261*	134.4*	-10.9	74.5*	6.6
Fc1ccc(NC(=S)Nc2cccc3cnccc23)cc1	5.4	-0.4	-0.1	3.0	4218	-5.9	nt	nt	nt
Cc1cc(OCCOc2cccc3cccnc23)cc(C)c1Cl	-3.2	-0.7	0.9	-6.3	5339	-15.5	nt	nt	nt
CC(C)OC(=O)CC1C(=O)NCCN1C(=S)NC(=O)c1ccccc1 (stereo unspecified)	-18.2	1.8	0.1	-2.8	2567	35.3*	-1.2	-4.5	-4.6
Cc1ccc(CNC(=O)NC2CCCCC2)cc1	-5.9	-0.5	-0.3	2.8	4441	-4.1	nt	nt	nt
Cc1ccccc1OCc1ccc(C(=O)N2CCOCC2)o1	1.4	-0.8	2.0	0.5	5416	4.7	nt	nt	nt
COc1ccc(C(=O)NCCn2ccc3ccccc32)cc1	-2.0	53.0*	0.7	36.5*	9335	10.9	1.6	12.9	0.6
CS(=O)(=O)Oc1ccc2c(c1)O/C(=C\c1cccnc1)C2=O	18.8	-4.4	-0.1	-9.8	3718	?	nt	nt	nt
CCOC(=O)c1cnc2c(C(=O)OCC)cnn2c1N	5.2	0.6	nt	31.4*	4174	?	0.7	0.5	3.2
CS(=O)(=O)N(CC(=O)N1CCOCC1)c1ccc2c(c1)OCO2	5.2	0.0	-0.2	0.2	3082	-7.2	nt	nt	nt
Cc1cc2cc(CNC(=O)Nc3ccccc3)ccc2n1C	9.7	55.6*	-0.9	-78.2	2200	-153.4	9.7	-48.2	-8.0
O=C(COC(=O)c1ccc(S(=O)(=O)N2CCCC2)cc1)NCc1ccco1	-1.7	0.9	-0.8	8.6	4813	-4.6	nt	nt	nt
O=S(=O)(Nc1ccc(Cl)nn1)c1ccccc1	-3.8	5.8	-1.3	0.0	4098	38.3*	-2.0	-1.3	-2.6
CCOC(=O)CCCCC(=O)c1[nH]c(=O)[nH]c1CSc1nc(C)cc(C)n1	3.6	0.8	-0.4	4.6	4042	10.2	1.0	-1.6	-1.7
CCC(=O)Nc1nnc(S(=O)(=O)N(C)c2cc(C)cc(C)c2)s1	-0.5	-1.5	1.6	7.8	3945	41.7*	0.6	0.6	1.3
Cc1ccc(OCC(=O)NNC(=O)CSc2ncc(C#N)c(N)n2)cc1	-6.3	0.1	0.5	-3.0	2536	-3.7	nt	nt	nt
Cc1cc(C2C(=O)NC(=O)C2=O)c(C)cc1Br (stereo unspecified)	14.0	-0.8	-0.1	-7.8	4198	-5.6	nt	nt	nt
CCCOc1cccc(CN2CCCCC2c2cccnc2)c1 (stereo unspecified)	-7.2	0.7	-0.6	0.2	7903	4.4	nt	nt	nt
COc1ccc(NS(=O)(=O)c2cccc(C(=O)Nc3cccc(C(=O)O)c3)c2)cc1	-2.5	-2.2	-1.2	-9.5	4059	?	0.9	14.8	-3.7
COc1ccccc1NC(=O)Cc1ccsc1	4.9	2.3	0.2	-1.3	5306	1.2	nt	nt	nt
COc1cccc(OC)c1-c1nn(-c2ncc(C(F)(F)F)cc2Cl)c(=O)o1	-4.2	nt	2.2	nt	nt	nt	nt	nt	nt
Cc1ccc(-n2ncc3c(=O)n(CC(N)=O)cnc32)cc1	2.1	4.8	-0.3	-1.4	3511	-28.8	nt	nt	nt
O=C1OCc2cc(NC(=O)C3CCCO3)ccc21 (stereo unspecified)	-6.7	?	-1.2	?	?	-14.0	nt	nt	nt
O=C1C2CC=CCC2C(=O)N1c1ncn[nH]1 (stereo unspecified)	4.8	-0.5	2.1	-2.8	16218*	2.4	nt	nt	nt
COc1ccc(Nc2nc(-c3cccc([N+](=O)[O-])c3)nc3ccccc23)c(OC)c1	-6.8	-0.4	-0.5	0.8	2211	-11.1	nt	nt	nt
SMILES	MazEF act	BoNT A protease	PfHsp40 rescue	Anthrax LF prot	Bead autofluor	BoNT F protease	BoNT-A LC CP1	BoNT-F LC CP1	Anthrax LF CP1
CN(CC(=O)NC1CCN(Cc2ccccc2)CC1)S(=O)(=O)c1ccc(Br)s1	2.2	1.9	6.5	2.1	3897	7.9	nt	nt	nt
Cc1cc2ccccc2n1CCNC(=O)c1ccccc1	-10.7	?	1.4	?	1420	?	24.0	-6.4	17.4
CCNc1nc(SCC(=O)Nc2ccc(Cl)c(Cl)c2)nc(N(C)C)n1	0.4	-0.2	-0.1	-2.1	4139	-2.5	nt	nt	nt
COc1cc2c(cc1OC)CN(C(=O)c1cc(S(=O)(=O)N3CCOCC3)ccc1C)CC2	2.9	4.8	0.3	1.4	?	12.2	nt	nt	nt
Cc1ccccc1NS(=O)(=O)c1cccc(C(=O)Nc2cccc(C(=O)O)c2)c1	7.6	-1.7	-0.6	4.9	4073	?	-1.0	-4.1	-0.7
Cc1ccc(S(=O)(=O)N2CCC(NC(=O)C3CCCCC3)CC2)cc1	1.4	1.2	2.0	5.2	5687	2.3	nt	nt	nt
CC1(C(=O)NC(=S)N(Cc2ccccc2)c2ccccn2)CC1(Cl)Cl (stereo unspecified)	-5.1	-0.7	0.2	-0.5	2700	-12.9	nt	nt	nt
Cc1nc2ccc(NC(=O)COc3cccc(F)c3)cc2s1	-1.1	5.1	241.5*	-3.1	4736	38.4*	2.1	-0.7	0.2
COc1ccc(C(=O)N2CCN(S(=O)(=O)c3ccc(F)cc3)CC2)cc1OC	2.7	-0.5	-1.4	-1.0	2477	-0.6	nt	nt	nt
COc1ccc(CNC(=O)c2cccc(NC(=O)c3ccccc3)c2)cc1	-17.5	4.2	0.0	-0.3	2804	40.2*	0.2	-7.1	-1.5
CCNc1nc(NC(C)C)nc(NS(=O)(=O)c2ccc(N)cc2)n1	2.4	-1.6	0.0	0.2	17274*	-6.0	nt	nt	nt
Cc1cccc(NC(=O)c2cccc(S(=O)(=O)Nc3ccccc3C(=O)O)c2)c1	2.5	-3.3	0.2	-6.8	3303	-47.9	0.9	-5.5	-1.8
CCOc1cc(CNCC(O)c2ccccc2)cc(Cl)c1OC (stereo unspecified)	-2.1	3.6	-0.3	-0.8	2453	41.4*	0.8	-10.8	-2.5
CCOC(=O)CCCCC(=O)c1[nH]c(=O)[nH]c1CSc1nc(C)cc(=O)[nH]1	-9.3	7.6	1.8	3.9	6552	47.3*	1.2	4.4	-1.9
